Laboratory results from the supplement of paper PMC12350171.
Structures can show the parent of a compound that is named as a salt. Values without a mark were called inactive.

What was measured:
Conditions in all cases: 20 µM
[1] = test system: Salmonella enterica typhimurium; test: growth AUC normalised to DMSO control (fraction of control); higher = less growth inhibition, active = hit call of the paper
Method in brief: (§1)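 Pathogens were passaged twice under anaerobic conditions, then inoculated into pre-reduced mGAM plates at a starting OD578 of 0.01, with compound at 20 μM and 1% DMSO, and sealed with breathable membranes. For Haemophilus parainfluenzae, the medium was supplemented with hemin and NAD. OD578 was read every hour for 24 h in three biological replicates. Growth-curve AUC was calculated by the trapezoidal rule up to the exponential-to-stationary transition and normalised to DMSO controls on the same plate.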

Shigella flexneri = test: as above
Method in brief: as §1

Vibrio cholerae = test: as above
Method in brief: as §1

[2] = test system: Yersinia pseudotuberculosis; test: as above
Method in brief: as §1

P. vulgatus RND KO = test: growth AUC normalised to DMSO control (median) (fraction of control); higher = less growth inhibition, active = hit call of the paper
Method in brief: (§2)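 Area under the growth curve, calculated by the trapezoidal rule up to entry into stationary phase, was normalised to vehicle wells on the same plate. Strains had been passaged twice overnight without oxygen and then grown in mGAM in 96-well plates from OD578 0.01, each with an approved-drug library compound at 20 μM in 1% DMSO. OD578 was read hourly over 24 h in an anaerobic incubator, and the median of three biological replicates is given.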

P. vulgatus WT = test: as above
Method in brief: as §2

[3] = test system: S. enterica typhimurium WT; test: as above
Method in brief: as §2

[4] = test system: S. enterica typhimurium tolC KO; test: as above
Method in brief: as §2
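For growth AUC normalised to DMSO control (median) in this document: active when median AUC fell below 0.1.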

| SMILES | growth AUC normalised to DMSO control [1] | growth AUC normalised to DMSO control (Shigella flexneri) | growth AUC normalised to DMSO control (Vibrio cholerae) | growth AUC normalised to DMSO control [2] | growth AUC normalised to DMSO control (P. vulgatus RND KO) | growth AUC normalised to DMSO control (P. vulgatus WT) | growth AUC normalised to DMSO control [3] | growth AUC normalised to DMSO control [4] |
| --- | --- | --- | --- | --- | --- | --- | --- | --- |
| CC(=O)NC[C@H]1CN(c2ccc(N3CCOCC3)c(F)c2)C(=O)O1 [Linezolid] | 0.885 (active) | 0.806 (active) | 0.0187 (active) | 0.916 | 0.00951 (active) | 0.011 (active) | 0.918 | 0.223 |
| Cn1cnc2c1c(=O)[nH]c(=O)n2C [Theobromine] | 1.03 | 1.08 | 1.04 | 1.03 | 1.02 | 1.03 | 1.01 | 1.01 |
| C/C=C(/C(=C/C)c1ccc(O)cc1)c1ccc(O)cc1 [Dienestrol] | 1 | 1.04 | 0.969 | 1.02 | 0.015 (active) | 0.264 | 1 | 0.857 |
| Cc1c(C)c2c(c(C)c1O)CCC(C)(COc1ccc(CC3SC(=O)NC3=O)cc1)O2 (configuration not stated) [Troglitazone] | 0.992 | 0.97 | 0.986 | 0.974 | 0.839 | 0.892 | 0.997 | 0.97 |
| O=C(CCNNC(=O)c1ccncc1)NCc1ccccc1 [Nialamide] | 0.997 | 1.02 | 1.05 | 1.01 | 0.995 | 1.04 | 0.999 | 1.01 |
| Oc1c(I)cc(Cl)c2cccnc12 [Clioquinol] | 1.03 | 0.996 | 1.07 | 1.01 | 0.134 | 0.0312 (active) | 1.01 | 0.55 |
| CC[C@H](C)C(=O)O[C@H]1C[C@H](O)C=C2C=C[C@H](C)[C@H](CC[C@@H](O)C[C@@H](O)CC(=O)O)[C@H]21 [Pravastatin] | 1.04 | 1.08 | 1.09 | 1.02 | 1.05 | 1.06 | 1.02 | 1.01 |
| C(=C\c1ccccc1)/CN1CCN(C(c2ccccc2)c2ccccc2)CC1 [Cinnarizine] | 0.986 | 0.925 | 0.895 | 0.976 | 1.01 | 1 | 0.997 | 0.965 |
| Cc1c(OCC(F)(F)F)ccnc1C[S+]([O-])c1nc2ccccc2[nH]1 (configuration not stated) [Lansoprazole] | 1 | 1 | 0.941 | 0.994 | 0.984 | 0.973 | 1 | 0.852 |
| CC(=O)[C@@]1(O)CC[C@H]2[C@@H]3C[C@H](C)C4=CC(=O)C=C[C@]4(C)[C@@]3(F)[C@@H](O)C[C@@]21C [Fluorometholone] | 1.01 | 1.03 | 1.05 | 1 | 1 | 1.01 | 1 | 0.987 |
| CN(C)CCN1C(=O)c2ccccc2N(C)c2ccccc21 [Dibenzepine hydrochloride] | 0.986 | 0.972 | 0.984 | 0.977 | 0.994 | 0.979 | 0.988 | 0.992 |
| Nc1nc(=O)c2nc(CNc3ccc(C(=O)N[C@@H](CCC(=O)O)C(=O)O)cc3)cnc2[nH]1 [Folic acid] | 0.991 | 0.99 | 1 | 0.994 | 0.997 | 1 | 0.997 | 1.01 |
| CN1CCCN=C1/C=C/c1cccs1 [Pyrantel tartrate] | 0.999 | 0.995 | 1.01 | 1.01 | 1.01 | 0.982 | 1.01 | 1 |
| Nc1nnc(-c2cccc(Cl)c2Cl)c(N)n1 [Lamotrigine] | 0.963 | 0.933 | 1.03 | 1.01 | 0.95 | 0.986 | 0.957 | 0.962 |
| Clc1cc(Cl)c(OCC#CI)cc1Cl [Haloprogin] | 1.02 | 1.02 | 1.05 | 0.973 | 1.01 | 1.08 | 1.04 | 0.993 |
| CC(C)(C)NC[C@H](O)COc1nsnc1N1CCOCC1 [Timolol maleate salt] | 0.981 | 1.01 | 1.01 | 0.987 | 1.01 | 1.01 | 0.999 | 0.999 |
| Cc1nccn1CC1CCc2c(c3ccccc3n2C)C1=O (configuration not stated) [Ondansetron hydrochloride] | 1.01 | 1.04 | 1.01 | 1 | 1.01 | 1.04 | 1 | 0.984 |
| OCCOCCN1CCN(C(c2ccccc2)c2ccc(Cl)cc2)CC1 (configuration not stated) [Hydroxyzine dihydrochloride] | 0.992 | 0.875 (active) | 0.975 | 0.865 | 0.989 | 1 | 1 | 0.978 |
| C=CC[N@@+]12CC[C@@]34c5ccccc5N5/C=C6/[C@H]7C[C@H]8[C@@]9(CC[N@@+]8(CC=C)C/C7=C/CO)c7ccccc7N(/C=C(/[C@@H](C[C@@H]31)/C(=C\CO)C2)[C@H]54)[C@@H]69 [Alcuronium chloride] | 0.94 | 1 | 1.09 | 1.03 | 1.05 | 1.06 | 1.01 | 1 |
| CCC(=O)O[C@]1(C(=O)CCl)[C@@H](C)C[C@H]2[C@@H]3CCC4=CC(=O)C=C[C@]4(C)[C@@]3(F)[C@@H](O)C[C@@]21C [Clobetasol propionate] | 1.01 | 1.04 | 1.02 | 1.01 | 1.02 | 1.05 | 1 | 0.927 |
| CCN(CC)CCNC(=O)c1ccc(N)cc1 [Procainamide hydrochloride] | 0.994 | 0.99 | 0.999 | 1 | 1.02 | 1.03 | 1 | 1 |
| CCn1cc(C(=O)O)c(=O)c2cc(F)c(N3CCNC(C)C3)c(F)c21 (configuration not stated) [Lomefloxacin hydrochloride] | 0.00422 (active) | 0.0101 (active) | 0.0243 (active) | 0.0292 (active) | 0.035 (active) | 0.11 | 0.0147 (active) | 0.0041 (active) |
| Cc1cn([C@H]2C=C[C@@H](CO)O2)c(=O)[nH]c1=O [Stavudine] | 1.01 | 1.03 | 1.03 | 0.992 | 1 | 1.05 | 1.03 | 1.02 |
| C[C@]12CCC(=O)C=C1CC[C@@H]1[C@@H]2[C@@H](O)C[C@@]2(C)[C@H]1CC[C@]2(O)C(=O)CO [Hydrocortisone] | 0.983 | 0.969 | 0.97 | 1.01 | 0.98 | 0.994 | 0.999 | 0.996 |
| CN1[C@@H]2CC[C@H]1C[C@@H](OC(c1ccccc1)c1ccccc1)C2 [Benztropine mesylate] | 1 | 1.01 | 1 | 1.01 | 0.944 | 0.904 | 0.998 | 0.195 |
| CN(C)CCC[C@@]1(c2ccc(F)cc2)OCc2cc(C#N)ccc21 [Escitalopram oxalate] | 1 | 0.991 | 0.976 | 0.99 | 1.01 | 1 | 0.989 | 0.982 |
| CN(C)CCCN1c2ccccc2CCc2ccc(Cl)cc21 [Clomipramine hydrochloride] | 0.992 | 1 | 0.874 | 1.01 | 0.976 | 0.957 | 1.01 | 0.962 |
| CC(C)NCC(O)c1ccc(NS(C)(=O)=O)cc1 (configuration not stated) [Sotalol hydrochloride] | 1 | 1.06 | 1.04 | 1.02 | 1.02 | 1.06 | 1.01 | 0.998 |
| NCc1ccc(S(N)(=O)=O)cc1 [Mafenide hydrochloride] | 1 | 0.998 | 1.03 | 0.969 | 0.963 | 0.815 | 1.01 | 1 |
